Test in all cases: MAPPIT interaction score (arbitrary units); higher = stronger binary interaction signal, active = hit call of the paper
One assay has as its target Pgam5. Conditions: MAPPIT configuration: N-N; pair source set: DPIM.
For another assay, the target named is Pc. As to conditions: pair source set: Lit-BM-16.
Another assay deals with Pex14. As to conditions: MAPPIT configuration: N-C; pair source set: screen_3.
In the next assay the target is Pbgd. Conditions: pair source set: RRS.
The target in the next assay is ScpX. Conditions: MAPPIT configuration: N-N; pair source set: Curagen_high_conf.
The target of the next assay is Pdha. Conditions: pair source set: Lit-BM-16.
In another assay the target is Pgd. As to conditions: MAPPIT configuration: N-N; pair source set: DPIM.
For a further assay, the target named is qua. Conditions: MAPPIT configuration: N-N; pair source set: DPIM.
The target of another assay is Pfdn5. As to conditions: pair source set: Lit-BM-16.
Another assay addresses Pex3. As to conditions: MAPPIT configuration: N-C.
The target of the next assay is SsRbeta. As to conditions: MAPPIT configuration: N-C; pair source set: screen_3.
The next assay addresses Pfdn1. Conditions: MAPPIT configuration: N-N; pair source set: Curagen_high_conf.

Values without a mark were called inactive.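 The calls were made as follows: active = MAPPIT score above the 99th percentile of random reference set scores in the same batch; inactive = at or below it.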
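Also: HEK293T cells with Epo stimulation, STAT-responsive firefly luciferase reporter, fold induction versus unstimulated cells divided by the larger fold induction of two negative controls lacking either bait or prey.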

B1: Vps25 (protein)
chain: MAEFQWPWEYTFPPFFTLQPHEETRQQQLKVWTDLFLKYLRHTNRFTLSIGDQNSPLFHNEALKRRLSPELVLAILGELERSGHANPLDKRRQEWQVYWFTLEEYGNMVYDWVQETGQTNTICTLYEIASGENTSHLDFYGVDEAVLLSALRLLEEKGRCELIEMDGSHGVKFF
Regarding B1, the MAPPIT interaction score with Pgam5 was 2.9 (active).

B2: Psc (protein)
chain: MMTPESKAIQPAAATTKQTAEATATTTMAHTQQKSQLSTLAKTTTTTATNKAAKSVVSNANSSGNNSSKKLALSQSQKTTTTTTPPTTTTTTTAAAAAEATTNADKMQKQQQLKQQLFAACSIKVKSENTLATTANAALAAATTTTTTATPALATGKAAKTILENGIKKESTPPAVESVEASSSSSSSSSSSSSSSSSWPTTRRATSEDASSNGGASADEEKSEEDPTAAVAASSTATTTSDLATTSRPRPVLLTAVNPHIICHLCQGYLINATTIVECLHSFCHSCLINHLRKERFCPRCEMVINNAKPNIKSDTTLQAIVYKLVPGLYERELMRKRAFYKDRPEEAALATPEQRGDDTEHLIFSPSDDMSLSLEYAELGELKTDSEPELVDTLRPRYLQCPAMCRVSHLKKFVYDKFEIDAQRFSIDIMYKVKTIVLLDYYTLMDIAYIYTWKRDAPMRFYYRVYESPQPLVKPAPRRVLPLKLEKQERENQEQQLAVEVASSKVEPVSLPEDQKAEASIKVEEQESTREIVKEVIKDVAATPPTETLKLVINRNMLDKREKSHSPQMSSKSSSKSSPCTPVSSPSEPNIKLKIDLSKQNSVTIIDMSDPERREIVKPLKPEKESRSKKKDKDGSPKSSSSSSSSSSGERKRKSPSPLTVPPLTIRTERIMSPSGVSTLSPRVTSGAFSEDPKSEFLKSFALKPIKVKVESPERTLNNRAITPPSPSVQQSASPKSKGNNLDDSILMKPPSCMPPKSIASSKRKSKEPVKAVSKKQKLSPPLPTVDFKIRLPVTNGNSSGTASPKIEKPLMPPPAKPPMLAPRKLQPSAQFAPPPSPIHHHAGVQMSAPGNRTPIAKRYQPILPKASRPNPFANIPNDVNRLLKDAGTEIKSIGGGSVENNSNAAQKPHLYGPKGESKMGPPALPATTPSQGNKNVGKQAGNLPMSAPPNKGNSSNNYLNLALFNSSKCKGKEAPPGCRTPMYTPNSPIYSPSSPQYVPSYNIPTMPTYKYTPKPTPNSGSGNGGSGSYLQNMLGGGNGGSLGGLFPSPPTKSDQNTNPAQGGGGSSSATQSGGNNGIVNNNIYMPNEDAPEKQQVKVKSLLNSCNINIPSSLSITISRDNGDSSSPNNGQHPKHKSPVNNYIEIVKLPDQPQDQVQAAKEAQKRQSPPAAVPGHLAAKLPPPPPSKAIPSPQHLVSRMTPPQLPKVATPPPPSSPRVITPPKTSPPANAAKVTPLKPVLTPTQVDKKTPSPEKRTAAQMGSHSPTASENKSPKGGPAGVANSTGGAQNGDPAAKKFRPILPRQNGMPELAPKLPTLAPFVGFNPLQNPAAGKKVPPSKKSPNAGAAAHQSGQQKLVNGGQSQPAQQKTSPPAQKNQQQVKKVSKNPTPPPPSLPAVGKMMPHPVMHSQNAPLSIASSASAAAVASGQLDLSNFLKENLRRVHAAQAAQAAQVAAAANQSNMMYNLAQMGHMTPAMYNYQQAYFREQLSRMQRVGNEVFNDYLQKLKTAAATGGGGPVEGELKPMLPTVTLPSPGATPPAASPKTSPLPAGKLTAAATAPQTKGNSSSGAANARQQTAATGNNGATVPAASLPPATKSK
Take B2: the MAPPIT interaction score with Pc (MAPPIT configuration: N-C) was 1.11; with Pc (MAPPIT configuration: N-N) it was -0.137.

B3: CG42540 (protein)
chain: MPDSMMDMEHRDHQLHRQQQQSHHHQPPRLTASTSTFAPPAPAGSQSEERDRDRDRERDHHLHHHQSNNVASSPLPVTASIQLHQQQPQQQQQQQPLTQLQQPQLREREHHQQQQQQQQQMMQQPQQQQQMQQPQQQLPHSHHALMQQSQQQQAIHRAEARRADEEISDKASTCGKLLIFLSVALVIMTLPFSLFVCFKVVQEYERAVIFRLGRLMQGGAKGPGIFFILPCIDSYARVDLRTRTYDVPPQEVLTKDSVTVSVDAVVYYRVSNATVSIANVENAHHSTRLLAQTTLRNTMGTRHLHEILSERMTISGTMQVQLDEATDAWGIKVERVEIKDVRLPVQLQRAMAAEAEAAREARAKVIAAEGEQKASRALREASEVIGDSPAALQLRYLQTLNTISAEKNSTIVFPLPIDLITYFLKTNEATTQQNARAAAAAIGNTPPPLQLAPQQQMGQQQQPQYQQPQQQQQQYQPQQQQQQQQQQPQQQDQLYQQGQQISSAM
B3: the MAPPIT interaction score with Pex14 is 2.47.

B4: ref(2)P (protein)
chain: MPEKLLKITYQGAGPQKKINAYLRMPSQNYTILRREIELYLFQERQLPKCDVRTFWIDADKDEIEIVNQNDYEIFLAKCESNMHVQVAPLAPVEEPKATKQEGSSANAEAPSVDDPSNFTIHDAVECDGCGLAPLIGFRYKCVQCSNYDLCQKCELAHKHPEHLMLRMPTNNGPGMVDAWFTGPGLGRRSGRRSRGHCPFQETNQADPAGEPARDSRRERRQARRHAGVLTQFVEMMTNLPLNTTTATAPAEPQKPKAAEQTESPPQAEPTVTAEKAAESEAKPTEPKKVNTDQSVPRTEDPVTTPRSTQPTTPVINLDNISQIVPPEYMSAGIEILNNFSEMFSKIIDTTEGGDSGIFAPSTTPSAENKKPEEQGQSSGQSGASSANQSAVPSAAPSANQSNVPSANQSATPSISGSIPDAQLETEPLNPKPSETTTETEQERRRSDSLDPEWQLIDNAYSANNSNLINLDTTNPTAAPQEPVRDFGQLGELLRQHMNEEARVEQASANTQTAQVDTVSTSTSTTSVTTNSVGTSPAAPDDKRTVPVYHTDESINKSIHAMMAMGFSNEGAWLTQLLESVQGNISAALDVMNVSQNRN
Consider B4, for which the results for the MAPPIT interaction score in the assay with Pbgd (MAPPIT configuration: N-C), in the assay with Pbgd (MAPPIT configuration: N-N) and with ScpX were -0.0221, 0.0139 and 0.0182, respectively.

B5: Pdhb (protein)
chain: MLRTRLIQAASSAQRAFSTSQKALAAKQMTVRDALNSALDDELARDDRVFILGEEVAQYDGAYKVSRGLWKKYGDKRVIDTPITEMGFAGIAVGAAMAGLRPVCEFMTWNFSMQAIDHIINSAAKTFYMSAGAVNVPIVFRGPNGAASGVAAQHSQCFAAWYAHCPGLKVLSPYDAEDARGLLKSAIRDPDPVVFLENELVYGTAFPVADNVADKDFLVPIGKAKVMRPGKDITLVAHSKAVETSLLAAAELAKKGIEAEVINLRSIRPLDTATIFASVRKTHHLVTVENGWPQHGVGAEICARIMEDQTFFELDAPVWRCAGVDVPMPYAKTLEAHALPRVQDLVEATLKVLGGKVGKAAAANK
For the molecule B5, the MAPPIT interaction score with Pdha (MAPPIT configuration: N-C) was 0.121; with Pdha (MAPPIT configuration: N-N) it was 0.456; in the assay with Pgd it was -0.835; with qua, -0.463.

B6: Pfdn2 (protein)
chain: MSTESAKPALSQEAIVAQFQQLRNEQRNLVNSLNTLEMDLREHKTVIETLEAADPERKCFRQIGGVLCERTVKEVLPQLVENKDFIAKTIQMVTNDLSKKGSELNKFKEEHNIKIRGEHLVAEGAKGDDAEDKAENRNVLVFN
Regarding B6, the MAPPIT interaction score is 2.36 with Pfdn5 (MAPPIT configuration: N-C) and 5.93 (active) with Pfdn5 (MAPPIT configuration: N-N).

B7: hig (protein)
chain: MWSRQRMRHKPLWALISLTVLLLVLDKSNANTEPVETSTTSEPDASPGCRAPDVRFTIVKPEATTEQPLAKFETTQIYLPEDFTTADVEFVDSVPRHPNENHAAVINPYSLDLGDDHLHVGDAAASLVGDDDLGDEDEDHHGDPEDKRLNANRKQGKRRRAGSGRRRRIENENGQTGRGRGSRYKRHAILHDTEASPETDRWAGSKLAAEGDVYYVHIADILKSREPNRELKSKLHKLKMKARLNKCLAEGGKEKCTRLLKKKPKKKVVEKEQTLKKEKKFPKEEQSKEKVPENGQTPKEDELELDHPETAAAHHRRRGDSHAAELDQRDRSPRWRRRRSTEFKGDLGQLPPESGIGPEPEPLADQDLKDLQQYGNQSSSARVALLWQRVKRKSGKTTGALSRPKGGGDSSSKTTSRKDKGIYDEEAGYTPIHPDDPEFDEEEEEDEEVDILQQFTEVSEIRFPGEIGPMGDRRLCKIRCVKGKWVGPLCATNEEDDNGNVKFQPLYKSCHVNRIPSHLLLSYRNISVTPIPPNRGWRKTRLSKSTLLSNTEINVGWDLPHGHSLQARCQELGIYKLLGESRVLCSNGLWAPRMPSCVPTTVLTNYSEDSAPSIRIKIFNGSHSFEPSGVMAVPPHSTVLMDCMYPRVRGTPEWSWTSWYMQYSTGWSPAQEEKAVRYRLSIKNIENNDSGTFTCTSPRGLTNSIAVVVATSTCPQLTEPLAPLKLRLEGNKLGQRAHYECPEGFRLDGAWNATCLASGNWSSPTPTCHAIQCPRLELDDPHLSLIELNTSAWGRAVFKCQWGFKLTGPAQLDCEPSGVWSGPVPRCKVIQCVMPVAPLNGRIGGTSLSQRRLTVGALVTFSCNDGHSLVGESSIICTENGQWSHSPPFCKSQCPYPGDPPNGLIAPLKFNYDAGDYLSVQCRPGFVQSYEGPPERPKCQPDGRWSGPMPKCKSYEEV
On to B7, for which the MAPPIT interaction score is 1.39 with Pex3 (pair source set: screen_3) and -0.0878 in the assay with SsRbeta.

B8: Cpsf6 (protein)
chain: MADVVLDLYAEDLDKDFAGQAQDEFGGDGVDLYDDIGGPTESAASGGGGGGTPSADGAAGPGSGEPGERNSGGPNGVYHQSSGSLTPTMNRRYQLYVGNLTWWTTDQDIANSLRDIGVSDLQEVKFFENRANGQSKGFSVISLGSESSLRAVLDQLPKKEMHGQAPVVTYPSKQALTQFESLQKTRPVPPPQQNGPPRGPAPPSMGGGPMPTGHPGGPQGGGPPGHPPRGMNSIMQPGQYRPQHMSQVPQVGGPNSGPPRMQPPMHPQGGLMGNQQPPPRYPSAQGQWPGQRPGGPRPGPPNGPPQRPMFQGGPMGMPVRGPAGPDWRRPPMHGGFPPQGPPRGLPPAPGPGGPHGAPAPHVNPAFFNQPGGPAQHPGMGGPPHGAPGPQPGMNMPPQQGMNMTPQHGPPPQFAQHGPRGPWPPPQGKPPGPFPDPQQMGPQLTEVEFEEVMSRNRTVSSSAIARAVSDAAAGEYSSAIETLVTAISLIKQSKVAHDERCKILISSLQDTLHGIEAKSYNRRERSRSRERSHRSRQRRERSTSRYRERSRERERDRDRERERDGGSYRERSRSRERERQAPDHYRDDSRSVRPRKSPEPVVAEAAEAPSSKRYYEDRERYRSSDRERRDRDRDRDRERERDRDRREEHRSRH
Regarding B8, the MAPPIT interaction score with Pfdn1 is 0.767.

B9: heix (protein)
chain: MATSSQLLPNGNLSRNGKTKTEDGEEVEAVVGARAAGADAGVALTGRLTGHPSTSGTFMKLKTYLLALRPWSLSASLVPTLLGSALAYRSQWAEEFSLATFFLTAFTVVTVHCAGNVVNTYFDFIKGIDKQKADDRTLVDHILTKDEVVSLGAILYMAGCGGFVLLAVLSPAKMEHLALIYFGGLSSSFLYTGGIGFKYIALGDLVILILFGPISVLFAFMSQTGHLDWTTMGYAIPLALNTEAILHSNNTRDADNDRRAGIVTLAILIGRTASHVLYAMLLFAPYSLFFIFGLKYSLWFLLPLVTLPQAFQIEKRFRNEQTMHLVPRQTAKLNFFFGILYVVACCCAHQLPTFGLRRN
With B9, the MAPPIT interaction score with Pex3 (pair source set: screen_4) was -0.663.

These data come from the supplement of paper PMC10105736.
